Assay results published in PubChem BioAssay (NCI).
About 83,000 compounds went through this panel and 20% of them were active in at least one assay; those are over-represented in the sample as a whole.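 Assay: single dose, 48 h. Readout: percent growth (0 = no net growth; negative = cell death). Active: <10.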 Values without a mark were called inactive. Activity calls are given as the source filed them.

Key:
Experiment in all cases: NCI-60 one-dose screen, 48 h (100 = growth as untreated, 0 = no growth, -100 = all killed)
HOP-62 NSCLC = details: 10 µM unless noted
NCI-H460 lung = details: 10 µM unless noted
A549/ATCC NSCLC = details: 10 µM unless noted
786-0 renal = details: 10 µM unless noted
K-562 leukemia = details: 10 µM unless noted
MALME-3M melanoma = details: 10 µM unless noted
SF-295 CNS = details: 10 µM unless noted
SF-539 CNS = details: 10 µM unless noted
UACC-257 melanoma = details: 10 µM unless noted
SNB-75 CNS = details: 10 µM unless noted
UO-31 renal = details: 10 µM unless noted
CAKI-1 renal = details: 10 µM unless noted
A498 renal = details: 10 µM unless noted
HL-60(TB) leukemia = details: 10 µM unless noted
MOLT-4 leukemia = details: 10 µM
RPMI-8226 leukemia = details: 10 µM unless noted
OVCAR-4 ovarian = details: 10 µM unless noted
BT-549 breast = details: 10 µM
HCC-2998 colon = details: 10 µM unless noted
RXF 393 renal = details: 10 µM unless noted

Row | SMILES | growth (HOP-62 NSCLC) | growth (NCI-H460 lung) | growth (A549/ATCC NSCLC) | growth (786-0 renal) | growth (K-562 leukemia) | growth (MALME-3M melanoma) | growth (SF-295 CNS) [%] | growth (SF-539 CNS) | growth (UACC-257 melanoma) | growth (SNB-75 CNS) [%] | growth (UO-31 renal) | growth (CAKI-1 renal) | growth (A498 renal) | growth (HL-60(TB) leukemia) | growth (MOLT-4 leukemia) | growth (RPMI-8226 leukemia) | growth (OVCAR-4 ovarian) | growth (BT-549 breast) | growth (HCC-2998 colon) | growth (RXF 393 renal)
1 | CCCCCN(CCCCC)CC(O)c1ccc(C)c(Cl)c1 (stereo unspecified) | 90.1% | 101% | 92.7% | 98.2% | 92.5% | 105% | 87 | 101% | 95.4% | 90.9 | 88.3% | 98.2% | 78.5% | 116% | 110% | 91.8% | 105% | 107% | 107% | –
2 | COC(=O)C1CC2c3ccccc3C1c1ccccc12 (stereo unspecified) | 91.3% | 104% | 98.2% | 104% | 102% | 90.6% | 87.3 | 101% | 97.8% | 94.5 | 83.6% | 76.5% | 98.4% | 108% | 97.3% | 82.1% | 106% | 120% | 107% | 94.6%
3 | O=C(O)C1[O][Sb][O]C1C(=O)O (stereo unspecified) | 109% | 108% | 103% | 102% | 89.1% | 86.8% | 123 | 98.2% | 98.2% | 94.8 | 90.7% | 118% | 116% | 91.1% | 94.6% | 99.3% | 99.2% | 84.6% | 106% | 116%
4 | CCOC(=O)c1cnc(SCc2ccc(Cl)c(Cl)c2)nc1N1CC1 | 64.9% | 41% | 50% | 60% | 21.4% | 68.6% | 39.1 | 44.1% | 79% | 43.1 | 34.7% | 31.1% | 44.3% | 56.8% | 24.5% | 59.7% | 53.6% | 52.6% | 51.9% | 66.6%
5 | N#[N+]c1cnc([O-])[nH]c1=O | 105% | 107% | – | 93.9% | 76% | 105% | 105 | 97.5% | 75.8% | 74.7 | 39% | 94.3% | 85.9% | 67.4% | 91% | 60.2% | 100% | 114% | – | –
6 | O=C1NC(=O)C(CN2C(=O)C3(c4ccccc42)[C@H](Cl)C(=O)N3c2ccccc2)C(=O)N1 (stereo partly specified) | 66.3% | 94.8% | 77.3% | 94% | 65.5% | 95.4% | 91.5 | 74.1% | – | 52.7 | 69.2% | 85.7% | 105% | 85.4% | 62.5% | 63.1% | 97.6% | 72.3% | 83.9% | 65.5%
7 | CC1(C)N=C(N)N=C(N)N1c1ccc(OCCCCNC(=O)Nc2cccc(S(=O)(=O)F)c2)c(Cl)c1 | 62.8% | 14.2% | 15.4% | 35.8% | 17.7% | 56.5% | – | 40.1% | 45.4% | 74.8 | 90.1% | 96.6% | 90.3% | 29.4% | 37.6% | 38.1% | 97.1% | 66.4% | 50.8% | 58.2%
8 | COC(=O)C(=[N+]=[N-])C(=O)OC | 103% | 106% | 99.3% | 98.3% | 95.5% | 110% | 101 | 103% | 96.4% | 80.6 | 88.3% | 109% | 100% | 100% | 105% | 96.4% | 97.1% | 103% | 108% | 102%
9 | NC(=O)NC(=O)CI | 109% | 106% | 98.6% | 88% | 17.7% | -43.6% (active) | 119 | 109% | 79.1% | 106 | – | – | 97.9% | 98.3% | 13.8% | 91.3% | 94.4% | 85.8% | 113% | 65%
10 | CC1(CF)NC(=O)NC1=O (stereo unspecified) | 107% | 112% | 113% | 97.6% | 107% | – | 118 | – | 97.2% | 89.9 | – | 122% | 105% | – | 98.4% | 108% | – | 104% | 102% | 121%
11 | CC12CCC3C(CC=C4CC(O)CCC43C)C1C/C(=C\N1CCOCC1)C2=O (stereo unspecified) | – | 108% | – | 104% | 108% | 110% | 113 | 108% | 101% | 83.5 | 79.2% | 91% | – | 129% | 106% | 102% | 94.4% | 93.1% | 114% | 110%
12 | CNC(=O)Oc1cccc(OC)c1 | – | 115% | 106% | 107% | – | 115% | 121 | 111% | 112% | – | 97.5% | 86.1% | 87.8% | – | – | 109% | 105% | 103% | 105% | 111%
13 | O=C(CCF)c1ccc(O)cc1 | – | – | 101% | 103% | 98.9% | 108% | 100 | 103% | 98.2% | 96.9 | 87% | – | – | 99.2% | 100% | 97.5% | 103% | 110% | 108% | 109%
14 | O=C(N/N=C/c1ccc(N(CCCl)CCCl)cc1)c1cc(=O)[nH]c(=O)[nH]1 | – | 39% | 106% | 83.2% | – | 101% | 87.2 | 91.3% | 101% | 92.8 | 71.7% | 53.2% | 93.7% | – | – | 86.7% | 109% | 96.8% | 104% | 95.2%
15 | O=C(NCc1ccc([N+](=O)[O-])cc1)Nc1ccc(S(=O)(=O)F)cc1 | 70.5% | 95.8% | 75% | 80.1% | 93% | 78.7% | – | 88.3% | 83% | 86.2 | 61.2% | 78% | 55.9% | 85.1% | 87.3% | 68.9% | 83.4% | 94.9% | 99.2% | 59.9%
16 | CC(=O)O[C@H]1CCC2(C)C(=CCC3C2CCC2(C)/C(=N/OC(=O)c4ccc(N(CCCl)CCCl)cc4)CCC32)C1 (stereo partly specified) | -60.8% (active) | 21% | 2.05% (active) | 47.6% | 5% (active) | 92.2% | 63.5 | 51.5% | 97.2% | 22.5 | -11.9% (active) | 50.2% | 57% | 17.5% | 3.85% (active) | 26.6% | – | 51.4% | 80.3% | 44.1%
17 | O=[N+]([O-])c1ccc2cnn(CSP(=S)(c3ccccc3)c3ccccc3)c2c1 | 59.3% | – | 73.3% | 88.3% | 19% | 55.3% | 96.3 | 82.7% | 86.3% | 70.6 | 58.9% | 81.5% | – | 35.2% | 44% | 52.3% | 73.1% | 69.7% | 89% | 70.1%
18 | c1ccc([As]=[As]c2ccccc2)cc1 (stereo unspecified) | -54.4% (active) | -45.2% (active) | -22.8% (active) | -90.4% (active) | -60.2% (active) | -84.5% (active) | 43.8 | -66.8% (active) | -71.4% (active) | – | -96% (active) | -51.4% (active) | -48.5% (active) | -50.4% (active) | -49.1% (active) | -47.4% (active) | 7.07% (active) | -96.5% (active) | 0.927% (active) | -80.3% (active)
